The structures appear in SMILES notation. Results filed as inconclusive are left out. The source made the active and inactive calls. Rule for the calls, unless noted: active = hit-call score of the fitted dose curve at least 0.9, where 1 is the maximum; inactive = score below 0.9.

These results are taken from PubChem BioAssay (EPA / NIEHS).

Assay [1] can be described thus: ACEA_ER_80hr: ACEA Biosciences xCELLigence Real-Time Cell Analysis on Estrogen Receptor Agonism for Proliferation (AID 2282667; active = hit-call score of the fitted dose curve at least 0.9, where 1 is the maximum). The note with it: T47D proliferation, impedance (xCELLigence), 80 h. The gist of the method: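 T-47D cells monitored by electrical impedance (xCELLigence) with compound present throughout; 80 h timepoint, positive-direction fitting versus DMSO. Eight-point 1:4 dilutions from 100 uM final, duplicate plates.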

Assay [2] is described as follows: APR_HepG2_CellCycleArrest_24hr: Apredica 24-hour HepG2 Assay for Cell Cycle Arrest (AID 2282905).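 Note: cell cycle arrest scored as ratio of 2N to 4N nuclear DNA content.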 The note with it: imaging, actives raise or lower the signal. In outline:
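Readout: Hoechst 33342 nuclear DNA content by high-content fluorescent imaging, six images/well, 20x. Human HepG2 liver cells, 24 hr compound exposure, 0.39–200 uM, final DMSO 0.5% v/v. Gain or loss fitted relative to DMSO baseline.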

Assay [3] in a line: APR_HepG2_NuclearSize_24hr: Apredica 24-hour HepG2 Assay for Nuclear Size (AID 2282907). The note with it: high-content imaging, actives raise or lower the signal. In outline:
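Read-out: nuclear diameter from Hoechst 33342 (2 ug/mL) imaging of fixed HepG2 cells, 20x, six fields/well. Compounds ran at 0.39–200 uM for 24 hr, 0.5% DMSO final. Gain or loss was fitted bidirectionally relative to the DMSO baseline.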

Assay [4] can be described thus: APR_HepG2_CellLoss_24hr: Apredica 24-hour HepG2 Assay for Cell Loss (AID 2282908).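 For AC50: fit in both directions so a hit may be cell loss or gain.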 Particulars: high-content imaging. The gist of the method:
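Read-out: Hoechst 33342-stained nuclei counted by automated fluorescence imaging after formaldehyde fixation and Triton permeabilization. Ten concentrations, 0.39 to 200 uM, duplicate wells, 0.5% DMSO final. Gain or loss of signal fitted relative to DMSO baseline.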

Assay [5] in a line: APR_HepG2_MicrotubuleCSK_24hr: Apredica 24-hour HepG2 Assay for Microtubule CSK Stabilty (AID 2282909). The note with it: HepG2 microtubule cytoskeleton imaging, actives raise or lower the signal. In outline: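 Read-out: alpha-tubulin immunofluorescence intensity by automated high-content imaging of fixed HepG2 cells after 24 h compound treatment. Ten concentrations, 0.39 to 200 uM, in duplicate; DMSO 0.5% v/v. Taxol positive control; DMSO-normalized bidirectional curve fitting.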

A short description of assay [6]: APR_HepG2_MitoticArrest_24hr: Apredica 24-hour HepG2 Assay for Mitotic Arrest (AID 2282910). The note with it: high-content imaging, actives raise or lower the signal. In outline:
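HepG2, 24 hr dosing, 0.39–200 uM, 0.5% DMSO final. Formaldehyde-fixed, Triton-permeabilised, anti-phospho-histone H3 plus Hoechst. ArrayScan imaging at 20x; bidirectional fit vs DMSO baseline.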

Assay [7] can be described thus: APR_HepG2_MitoMembPot_24hr: Apredica 24-hour HepG2 Assay for Mitochondrial Membrane Potential (AID 2282911). The note with it: imaging, actives raise or lower the signal. The gist of the method: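 HepG2 cells exposed 24 h to 0.39–200 uM compounds in duplicate, 0.5% v/v DMSO final. MitoTracker Red CMXRos 250 nM loaded 30 min before formaldehyde fixation; high-content imaging at 20x, bidirectional fit versus DMSO.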

Assay [8] in a line: APR_HepG2_MitoMass_24hr: Apredica 24-hour HepG2 Assay for Mitochondrial Mass (AID 2282912). Particulars: high-content imaging, actives raise or lower the signal. In outline:
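HepG2, 24 hr dosing, 10 concentrations 0.39–200 uM in duplicate, DMSO 0.5% final. MitoTracker Red CMXRos 250 nM, 30 min pre-fix; 3.7% formaldehyde fix. Imaging-based fluorescence intensity; gain/loss fit vs DMSO baseline.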

Assay [9] is described as follows: APR_HepG2_p53Act_24hr: Apredica 24-hour HepG2 Assay for p53 Activation (AID 2282913).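 Note: p53 protein immunofluorescence averaged per cell in HepG2 with Hoechst nuclei.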 Particulars: high-content imaging, actives raise or lower the signal. In outline: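 HepG2 cells exposed 24 h to compounds at 0.39–200 uM in duplicate, 0.5% v/v DMSO final; fixed, permeabilized, stained with anti-p53 antibody and Hoechst 33342; fluorescence imaging; bidirectional curve fit versus DMSO.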

A short description of assay [10]: APR_HepG2_CellCycleArrest_72hr: Apredica 72-hour HepG2 Assay for Cell Cycle Arrest (AID 2282914). The note with it: high-content imaging, actives raise or lower the signal. The gist of the method:
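HepG2 cells exposed 72 h in duplicate to 0.39–200 uM compound, 0.5% DMSO final. Formaldehyde-fixed, Hoechst 33342-stained nuclei imaged at 20x, six fields per well; DNA content per valid cell quantified by cell-cycle image analysis, bidirectional fit versus DMSO.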

A short description of assay [11]: APR_HepG2_CellLoss_72hr: Apredica 72-hour HepG2 Assay for Cell Loss (AID 2282915). The note with it: high-content imaging. The gist of the method: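 HepG2 cells exposed 72 h to compound at 0.39–200 uM (10 concentrations, duplicate) in 0.5% DMSO. Fixed with 3.7% formaldehyde and Hoechst 33342-stained. Imaged at 20x; nuclear count gives cell number, fitted bidirectionally versus DMSO.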

Assay [12] in a line: APR_HepG2_P-H2AX_72hr: Apredica 72-hour HepG2 Assay for H2AX Phosphorylation (AID 2282916).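 Note: phospho-histone H2A.x immunostain intensity per cell marking DNA damage.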 Particulars: imaging, actives raise or lower the signal. The gist of the method: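 Readout: phospho-H2A.x immunofluorescence (FITC secondary) plus Hoechst nuclear stain, high-content imaging at 20x, six fields/well. HepG2, 72 hr compound exposure, 0.39–200 uM, final DMSO 0.5% v/v. Gain or loss fitted relative to DMSO baseline.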

The nature of assay [13]: APR_HepG2_MitoMembPot_72hr: Apredica 72-hour HepG2 Assay for Mitochondrial Membrane Potential (AID 2282917). The note with it: imaging, actives raise or lower the signal. The gist of the method: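 HepG2 cells dosed 72 hr with compound at 0.39–200 uM in duplicate, 0.5% v/v DMSO final. Mitochondria stained with 250 nM MitoTracker Red CMXRos for 30 min before formaldehyde fixation, imaged by high-content fluorescence; bidirectional fit versus DMSO.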

Assay [14] can be described thus: APR_HepG2_MitoticArrest_72hr: Apredica 72-hour HepG2 Assay for Mitotic Arrest (AID 2282918). Particulars: high-content imaging, actives raise or lower the signal. In outline:
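HepG2 cells treated 72 h at 0.39–200 uM, 0.5% DMSO final; formaldehyde-fixed, stained with Hoechst 33342 and phospho-histone H3 antibody, imaged by high-content fluorescence; bidirectional fit versus DMSO.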

Assay [15] is described as follows: APR_HepG2_MicrotubuleCSK_72hr: Apredica 72-hour HepG2 Assay for Microtubule CSK Stabilty (AID 2282919). The note with it: HepG2 microtubule cytoskeleton, high-content imaging, actives raise or lower the signal. In outline: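 HepG2, 72 hr cmpd exposure, 0.39–200 uM (10 pts, duplicate), 0.5% DMSO. 3.7% formaldehyde fix, 0.5% Triton perm, anti-alpha-tubulin/Cy5 plus Hoechst. HCS fluorescence intensity; bidirectional fit vs DMSO baseline; taxol as positive control.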

A short description of assay [16]: APR_HepG2_P-H2AX_24hr: Apredica 24-hour HepG2 Assay for H2AX Phosphorylation (AID 2282920). Particulars: high-content imaging, actives raise or lower the signal. In outline:
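HepG2 cells dosed 24 h at 0.39–200 uM (10 points, duplicate, 0.5% DMSO final). Formaldehyde-fixed and permeabilized, then immunostained for phospho-H2A.x with Hoechst. Fluorescence quantified by high-content imaging, fitted bidirectionally versus DMSO.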

Assay [17] is described as follows: APR_HepG2_StressKinase_72hr: Apredica 72-hour HepG2 Assay for Stress Kinase (AID 2282921). The note with it: HepG2 stress kinase (phospho-c-Jun) imaging, actives raise or lower the signal. The gist of the method:
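Phospho-c-Jun immunofluorescence measured by high-content imaging at 20x, six fields per well; bidirectional curve fitting against DMSO as baseline. Dosing: 0.39–200 uM, 72 h, 0.5% DMSO final.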

Assay [18] is described as follows: APR_HepG2_p53Act_72hr: Apredica 72-hour HepG2 Assay for p53 Activation (AID 2282923).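 Note: average cellular p53 protein immunofluorescence intensity in HepG2 cells.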 Particulars: high-content imaging, actives raise or lower the signal. The gist of the method: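 Readout: p53 immunofluorescence quantified by automated high-content imaging at 20x, six fields per well, nuclei located via Hoechst. Dosing ran 72 hr over ten concentrations from 0.39 to 200 uM; bidirectional curve fitting against DMSO baseline.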

The nature of assay [19]: APR_HepG2_MitoMass_72hr: Apredica 72-hour HepG2 Assay for Mitochondrial Mass (AID 2282924).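 Note: MitoTracker Red CMXRos stain intensity per cell imaged as mitochondrial mass.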 The note with it: high-content imaging, actives raise or lower the signal. In outline: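 Read-out: MitoTracker Red fluorescence intensity from automated imaging (20x, six fields per well) in human HepG2 liver cells. Dosing ran 72 hr, 0.39–200 uM, 0.5% DMSO; bidirectional curve fitting versus DMSO baseline.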

In general, AC50 refers to the concentration giving half of the maximal activity seen. For `CC(C)(C)CC(C)(C)c1ccc(O)c(-n2nc3ccccc3n2)c1`, the compound was called inactive in assay [1], in assay [3], in assay [5], in [8], in assay [13] and in assay [17]. Besides, the half-maximal activity concentration (AC50) in assay [2] is 36.9 µM (active); in assay [4], 57.1 µM (active); in assay [6] it was 48.9 µM (active); in [7] it was 50.6 µM (active); in assay [9], 62.6 µM (active); in assay [10], 26.2 µM (active). Moreover, the AC50 is 65.5 µM (active) in assay [11]; 61.7 µM (active) in [12]; 35.6 µM (active) in assay [14]; 47.9 µM (active) in assay [15]; 78.4 µM (active) in assay [16]; 19 µM (active) in assay [18]. For the same compound, the half-maximal activity concentration (AC50) in assay [19] was 42.8 µM (active).
`CCCCC[C@H](O)CC(=O)CCc1ccc(O)c(OC)c1`: the call in assay [1], in assay [2], in assay [3], in assay [4], in assay [5] and in assay [6] was inactive. Moreover, the call in assay [7], in assay [8], in [9], in assay [10], in assay [11] and in assay [12] was inactive. In addition, the call in assay [13], in [14], in [15], in assay [16], in assay [17] and in assay [18] was inactive. Besides, the call in assay [19] was inactive.
For `CC(C)CCCCCCOC(=O)CCCCC(=O)OCCCCCCC(C)C`, the outcome in assay [1], in assay [2], in assay [3], in [4], in [5] and in assay [6] was inactive. Moreover, the result in [7], in assay [8], in assay [9], in assay [10], in assay [11] and in assay [12] was inactive. The call in assay [13], in assay [14], in assay [15], in assay [16], in [17] and in assay [18] was inactive. Moreover, the result in [19] was inactive.
Turning to `CC(=O)NC1(c2cccc(F)c2)CCN(CC[C@@]2(c3ccc(Cl)c(Cl)c3)CN(c3ccccc3)C(=O)CO2)CC1`, the call in assay [1], in assay [3], in [13] and in [19] was inactive. Further, the AC50 in assay [2] was 26.3 µM (active); in [4] it was 36.3 µM (active); in assay [5], 146 µM (active); in [6] it was 31.6 µM (active); in [7], 90.2 µM (active); in assay [8], 151 µM (active). The AC50 in assay [9] was 21.6 µM (active); in assay [10] it was 18.7 µM (active); in assay [11], 21.3 µM (active); in assay [12], 21.8 µM (active); in [14] it was 14.8 µM (active); in [15], 37.7 µM (active). For the same compound, the figures for the half-maximal activity concentration (AC50) in [16], in assay [17] and in assay [18] were 39.3 µM (active), 24 µM (active) and 18.7 µM (active), respectively.
With `CN1CCN(c2ccccc2/C=C2\SCCN(c3ccc(Cl)c(Cl)c3)C2=O)CC1`, the result in assay [1], in [2], in assay [8], in [10], in assay [12] and in assay [13] was inactive. Further, the result in assay [18] was inactive. For the same compound, the AC50 is 11.2 µM (active) in assay [3]; 24 µM (active) in assay [4]; 80.7 µM (active) in assay [5]; 7.46 µM (active) in [6]; 53.6 µM (active) in assay [7]; 23.5 µM (active) in [9]. The AC50 in assay [11] is 12.4 µM (active); in [14], 4.25 µM (active); in assay [15], 23.5 µM (active); in [16], 32.7 µM (active); in assay [17], 19.4 µM (active); in [19], 109 µM (active).
On to `O=[N+]([O-])c1ccc(O)cc1`, for which the call in [1], in assay [2], in assay [3], in assay [4], in [5] and in [6] was inactive. Further, the compound was called inactive in assay [7], in assay [8], in assay [9], in [10], in assay [11] and in assay [12]. Further, the compound was classed as inactive in assay [13], in assay [14], in [15], in assay [16], in assay [17] and in assay [18]. For the same compound, the compound was classed as inactive in assay [19].
